Compound activity from PubChem BioAssay.
ELG1 genotoxic = qHTS screen for small molecules that induce genotoxicity in human embryonic kidney (HEK293T) cells expressing luciferase-tagged ELG1; HEK293T ELG1-luciferase reporter, luminescence, 16 h; Potency, µM (top dose mostly 46 µM), hits mostly activators; 330,000 compounds, 1.3% hits; AID 504466, 2011; note: nearly all actives have a fitted effect of over 60% in size
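HEK293T cells expressing luciferase-tagged ELG1 were treated with compound or DMSO for 16 hr at 37°C. Luciferase activity was then read after 30 min with ONE-Glo at room temperature; rising signal flags genetic stress.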
NPC1 promoter act = qHTS Assay for NPC1 Promoter Activators. Huh7 NPC1 promoter luciferase reporter, 24 h. Potency, µM (titrated, usually from 9.22 µM), most hits filed as activators. 320,000 compounds, 2.4% hits. AID 485313, 2010; note: nearly all actives have a fitted effect of over 60% in size
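In 1536-well qHTS, Huh7 cells harboring an NPC1 promoter–luciferase construct received compound for 24 h; activation was quantified by luminescence following luciferase reagent addition.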
Luc counter = Counterscreen for Luciferase (Kinase-Glo TM) Inhibition. Luciferin 4-monooxygenase (Photuris pensylvanica), Q27757. Kinase-Glo luciferase, ATP luminescence, 8 min. Potency, µM (series often up to 38.3 µM), most hits filed as inhibitors. 200,000 compounds, 0.28% hits. AID 1379, 2008; note: nearly all actives have a fitted effect of over 60% in size
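Light output from Kinase-Glo luciferase with luciferin and 10 uM ATP in 50 mM imidazole pH 7.2, KCl, MgCl2, Tween 20, BSA; compound pin-delivered, 8-min ambient incubation, then luminescence read.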
Rab9 promoter act = qHTS Assay for Rab9 Promoter Activators. Huh7 Rab9 promoter-luciferase reporter, luminescence, 24 h. AID 485297, 2010. Potency, µM (series often up to 9.22 µM), hits mostly activators. 320,000 compounds, 2.8% hits; note: nearly all actives have a fitted effect of over 60% in size
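Cells were plated at 1500 per well in reduced-serum medium with 10% FBS and left 2 h. Compound in DMSO was then added for 24 h at 37 °C. Reporter signal was read by luminescence after 10 min with luciferase detection reagent.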
SMN2 splice up = qHTS Assay for Enhancers of SMN2 Splice Variant Expression. 210,000 compounds, 2.8% hits. HEK293 SMN2-luciferase splicing reporter, luminescence, 30-36 h. Potency, µM (series often up to 46.1 µM), hits mostly activators; note: nearly all actives have a fitted effect of over 55% in size
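qHTS luciferase splicing reporter: luminescence rises when SMN2 exon 7 is included in transfected HEK293 cells. Compound exposure lasted 30-36 h at 37C, with 4.5 mM final sodium butyrate as control, followed by a ONE-Glo read.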
FLuc counter = qHTS profiling assay for firefly luciferase inhibitor/activator using purifed enzyme and Km concentrations of substrates (counterscreen for miR-21 project); 360,000 compounds, 6.9% hits; Potency, µM (titrated, usually from 57.5 µM), actives largely listed as inhibitors; AID 588342, 2011; Luciferin 4-monooxygenase (Photinus pyralis), P08659; purified FLuc, Km substrates, luminescence inhibition; note: nearly all actives have a fitted effect of over 55% in size
Target sequence (P08659 whole entry, looked up): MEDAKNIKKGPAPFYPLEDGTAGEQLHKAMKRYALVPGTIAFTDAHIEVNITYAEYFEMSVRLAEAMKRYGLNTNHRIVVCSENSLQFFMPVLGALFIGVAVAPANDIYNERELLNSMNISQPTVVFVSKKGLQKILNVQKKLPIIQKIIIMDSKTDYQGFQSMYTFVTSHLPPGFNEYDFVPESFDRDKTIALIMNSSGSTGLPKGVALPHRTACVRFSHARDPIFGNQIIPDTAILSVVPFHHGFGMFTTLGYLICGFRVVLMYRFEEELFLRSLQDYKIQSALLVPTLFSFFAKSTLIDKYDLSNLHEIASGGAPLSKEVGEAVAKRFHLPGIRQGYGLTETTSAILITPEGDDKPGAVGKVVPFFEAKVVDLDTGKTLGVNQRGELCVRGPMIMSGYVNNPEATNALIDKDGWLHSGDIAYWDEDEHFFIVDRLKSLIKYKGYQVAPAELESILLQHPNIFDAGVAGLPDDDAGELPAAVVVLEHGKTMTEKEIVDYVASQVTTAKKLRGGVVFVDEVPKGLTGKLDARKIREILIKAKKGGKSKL
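Biochemical qHTS of compounds, final roughly 60 µM downward over six points, against 10 nM purified firefly luciferase using Km concentrations of substrates (10 uM D-luciferin, 10 uM ATP) in Tris acetate pH 7.5 buffer; luminescence output.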
A number is an active result; n = inactive; u = inconclusive; x = no result shown; [ ] = remark or other dose. In the library only some 7.4% were active in any assay of this set; here they are far more common. Calls come from the whole dose curve; as a rule, active = well fitted curve in the direction sought with a large enough effect; inconclusive = small, poorly fitted or top-dose-only effect, or another doubt; inactive = no such curve, though single readings can be large; an effect the other way counts as inactive or inconclusive.

SMILES	ELG1 genotoxic	NPC1 promoter act	Luc counter	Rab9 promoter act	SMN2 splice up	FLuc counter
Cc1cccc(NC(=O)c2cccc(NC(=O)c3ccccc3)c2)n1	n	n	x	n	x	21.3µM
COc1ccc(O)c(/C=N/NC(=S)Nc2cccnc2)c1	n	n	n	n	n	9.5µM
CCCNC(=O)c1cnc2sc(N3CCCCCC3)nn2c1=O	x	x	x	x	x	n
C(=N\Nc1nc2ccccc2s1)/c1cccs1	u	u	n	1.3µM	7.1µM	0.85µM
COC(=O)N1C(c2ccccc2)=Cc2ccccc2C1C1(C(=O)OC)CCCC1=O (stereo unspecified)	x	x	n	x	n	x
CCOC(=O)Nc1nnc(-c2ccccc2OC)s1	n	n	n	u	u	u
COc1ccc(-c2cc(C(=O)N3CCCCC3)no2)cc1OC	u	u	n	u	n	u
Cc1cnc(NC(=O)CSc2nnc(COc3ccccc3)o2)s1	n	n	x	n	x	n
CN=c1scc(C)n1/N=C/c1cc(Br)c(O)c(Br)c1	n	n	n	n	n	11µM
COc1cccc(N2CCN(Cc3cc(=O)oc4cc(C)ccc34)CC2)c1	x	x	x	x	n	n
CC1(C)CC(/C=C/c2ccccc2)=Nc2ccccc2N1	n	u	x	u	x	4.3µM
O=C(Nc1cccnc1)c1cc2c(ccc3ccccc32)o1	x	x	n	x	11.2µM	0.953µM
Cn1cc(SCC(=O)N2CCOCC2)c2ccccc21	u	n	n	n	n	n
O=C(O)[C@@H]1CCCN1Cc1ccc2c(c1)OCO2	x	x	n[7.66 µM]	x	n[9.22 µM]	x
O=C(Nc1ccccc1)c1ccc(Cc2nc3ccccc3[nH]2)cc1	x	x	n	x	x	x
Cc1cn2c(=O)cc(COC(=O)c3ccc(NC(=O)COc4ccc(C)c(C)c4)cc3)nc2s1	x	x	x	x	x	n
Cc1ccc(S(=O)(=O)N2CCOCC2)cc1NC(=O)COc1ccc(-c2nnco2)cc1	n	n	n	n	n	n
O=C(Nc1ccc(F)c(Cl)c1)C1CCCN1S(=O)(=O)c1ccc(F)cc1 (stereo unspecified)	x	x	x	x	n	n
NC(=O)CSc1nc(N)c2c3c(sc2n1)CCCCC3	u	n	n	n	n	8.49µM
COc1ccc(S(=O)(=O)CCc2nc3ccccc3s2)cc1	n	n	n	n	n	n
Cc1ccc(Cn2ccc(NC(=O)c3nn(C)cc3Cl)n2)cc1	n	u	n	u	n	21µM
CCNc1nc(NCC)nc(N/N=C/c2ccc(OC)cc2)n1	n	n	x	n	x	n
Cc1cc(/C=C2\C(=N)N3N=C(S(C)(=O)=O)SC3=NC2=O)c(C)n1Cc1ccccc1	n	n	n	n	n	17µM
O=[N+]([O-])c1ccc(Cl)c(S(=O)(=O)Nc2cccc(-c3ccc(N4CCOCC4)nn3)c2)c1	10.3µM	u	x	u	x	2.39µM
Cc1cc(Cl)ccc1OCC(=O)Nc1cccnc1	u	n	x	n	x	13µM
SMILES	ELG1 genotoxic	NPC1 promoter act	Luc counter	Rab9 promoter act	SMN2 splice up	FLuc counter
O=C(Nc1nccs1)c1ccc(NC(=O)C2CC=CCC2C(=O)O)cc1 (stereo unspecified)	n	n	n	n	n	17µM
CC1=NN(c2ccc(C)cc2)C(=O)/C1=C\c1ccc(Br)s1	n	n	n	n	n[1.84 µM]	n
Cc1cc(N)n2ncc(-c3ccc(Cl)cc3)c2n1	u	2.82µM	n	3.16µM	n	13.5µM
COc1ccc(C(=O)Nc2cc(OC)cc3cccnc23)cc1	n	n	x	n[1.84 µM]	x	7.6µM
O=C(NN1C(=O)/C(=C/c2ccc(O)c([N+](=O)[O-])c2)SC1=S)c1ccccc1Cl	n	n	n	n	n	17µM
Nc1n[nH]c(-c2ccc(F)cc2)n1	n	n	n	n	n	n
NC(=O)c1ccccc1NC(=O)Nc1cccc(Cl)c1	n	n	n	n	n	15.1µM
